Data from PubChem BioAssay (NCATS).
Inconclusive results are not listed. Activity calls are given as the source filed them. Unless noted, the call rests on the fitted dose curve; in most records, active means well fitted activation curve with a large enough effect; inconclusive means small, poorly fitted or top-dose-only effect; inactive means flat fitted curve, though single readings scatter.

Assay: qHTS Assay for Identification of Small Molecule Agonists for Hypoxia Response Element Signaling Pathway (AID 914; active means well fitted activation curve with a large enough effect in the signal ratio, with a control signal flat, not every such curve was filed as active; the % refers to the signal ratio; further: potency means the concentration at half of the fitted maximal effect; on activation: % of control where 0% means no effect)
Conditions: ME-180 (cervical carcinoma) HRE-bla reporter, beta-lactamase ratio, CoCl2, 17 h; activation: stronger effect = higher value
How it was run: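 HRE-bla ME-180 cells, overnight plating in Opti-MEM with 0.5% dialyzed FBS; cpd titration + EC50 CoCl2, 17 h, 37 degrees Celsius; CCF4 2.5 h RT; 460/530 nm ratio; AC50.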

| SMILES | activation | Potency |
| --- | --- | --- |
| N#Cc1cccc(NC(=O)N2CCCC3(CCN(C(=O)c4csnn4)CC3)C2)c1 | -5.53% (inactive) | – |
| N#Cc1cccc(NC(=O)N2CCCC3(CCN(C(=O)c4cc(C(F)(F)F)cc(C(F)(F)F)c4)CC3)C2)c1 | -10.4% (inactive) | – |
| O=S(=O)(c1ccccc1)N1CCC2(CC1)CN(Cc1ccccc1)C2 | 8.23% (inactive) | – |
| Cn1c(=O)c(-c2cccs2)nc2cnc(Oc3ccccc3)nc21 | – | 3.16 µM (active) |
| O=C(c1ccco1)N1CCC2(CCCN(Cc3ccccc3)C2)CC1 | 3.78% (inactive) | – |

Assay: Confirmation and Secondary Assay for Modulators of Hemoglobin Beta Chain Splicing at IVS2 705 locus (AID 930);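 further: HeLa cells stably expressing the EGFP-705 splicing reporter; GFP fluorescence per well restored by corrected splicing of the IVS2-705 intron in EGFP; % of control where 0% means no effect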
Conditions: HeLa EGFP-705 splicing reporter, GFP fluorescence, 48 h; series mostly up to 38.3 µM
How it was run: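 Read-out: total peak GFP fluorescence per well (488 nm excitation, 500-520 nm emission) by laser-scanning cytometry. Cells: HeLa EGFP-705 splicing reporter, 2 days compound exposure in Optimem/2% FCS.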

| SMILES | outcome |
| --- | --- |
| CN(C)c1ccc(-c2nc(NC3CCNCC3)c3ccccc3n2)cc1 | inactive |
| CNc1nc(-c2ccc(N(C)C)cc2)nc2ccccc12 | inactive |
| Cc1cnc(CNc2nc(-c3ccc4c(c3)OCO4)nc3ccccc23)cn1 | inactive |
